Measured values: PubChem BioAssay AID372 (MTDP, 2006)
In all, about 100,000 compounds went through this assay and about 770 (0.77%) were called active. The entries come from a sample that favours actives as a whole. Unmarked numbers belong to inactive results. Rule as the data show it: active = inhibition above about 50%; inactive = the rest.

What follows are compounds tested against Gag-Pol polyprotein (Human immunodeficiency virus type 1 group M subtype B (isolate HXB2)) (UniProt P04585) (assay: RNase H inhibition, HIV 1 Gag Pol polyprotein, FRET biochemical assay, screening (AID 372)). Details: HIV-1 RT RNase H, FRET RNA/DNA substrate fluorescence; at 10 µM; hits give high values.

Compound	inhibition
CCOC(=O)C1=C(C)N=c2s/c(=C\c3ccc(O)c(OC)c3)c(=O)n2C1c1cc(OC)ccc1OC (stereo not given)	0%
Cn1ccnc1SCC(=O)n1c2c(c3ccccc31)CCCC2	0%
O=C(CSc1ccccc1)N/N=C/c1ccccc1O	7%
COc1cc(C=C2C(=O)N(C)C(=O)N(C)C2=O)ccc1OCCOc1ccc(C)cc1	11%
Cc1nc(SCC(=O)c2ccc(O)c(O)c2)n[nH]1	42%
COc1ccc(N2C(=O)/C(=C/c3ccc(-c4ccc([N+](=O)[O-])cc4Cl)o3)SC2=S)cc1	18%
O=C(Nc1ncc(S(=O)(=O)c2ccc([N+](=O)[O-])cc2)s1)c1ccc(Cl)cc1Cl	6%
CCOc1cc(C=C2C(=O)NC(=O)NC2=O)ccc1OS(=O)(=O)c1ccc(C)cc1	17%
O=C1C(=O)N(c2cccc([N+](=O)[O-])c2)C(c2ccccc2F)/C1=C(/O)c1ccccc1 (stereo not given)	8%
COc1ccc(C(=O)NC(=S)Nc2ccc3oc(-c4ccccc4Cl)nc3c2)cc1OC	14%
O=C(/C=C\c1ccccc1)Nc1ccc2oc(-c3ccccc3)nc2c1	16%
CCOc1ccc(NC(=S)NC(=O)c2ccc(F)cc2)c([N+](=O)[O-])c1	7%
COc1ccc(OCCOc2ccc(Br)cc2/C=C2\SC(=S)NC2=O)cc1	34%
O=C(COc1cc(O)c2c(=O)cc(-c3ccccc3)oc2c1)c1ccccc1	3%
O=C(N/N=C/c1ccc(Cl)c([N+](=O)[O-])c1)c1cc2ccccc2o1	59% (active)
CCOC(=O)c1ccc(N2NC(=O)/C(=C/c3cc(I)cc(I)c3O)C2=O)cc1	57% (active)
O=C1NC(=O)N(Cc2ccco2)C(=O)/C1=C\c1ccc(-c2ccc(Cl)cc2Cl)o1	58% (active)
O=C1NC(=Nc2ccc(O)cc2)S/C1=C/C(Cl)=C/c1ccc([N+](=O)[O-])cc1	0%
COc1ccc(C(=O)Nc2ccc(NC(=O)c3ccccc3)cc2)cc1[N+](=O)[O-]	23%
CCOc1ccc(C(=O)Nc2ccc(Br)cn2)cc1Cl	4%

Compound	inhibition
Cc1cccc(OCC(=O)Nc2ccccc2C(C)C)c1C	8%
CCOC(=O)C1=C(C)NC(=S)NC1c1ccc(Cl)c(Cl)c1 (stereo not given)	7%
N#C/C(=C\c1ccc(I)o1)c1ccccc1	41%
CC1=C(C(=O)OC2CCCCCCC2)C(c2ccccc2)NC(=O)N1 (stereo not given)	57% (active)
CCOC(=O)C1=C(C)N=c2s/c(=C/c3ccc(-c4cccc(C(F)(F)F)c4)o3)c(=O)n2C1c1cccs1 (stereo not given)	6%
O=C(O)CC(C(=O)O)N1C(=O)/C(=C\C(Cl)=C/c2ccc([N+](=O)[O-])cc2)SC1=S (stereo not given)	14%
CCOC(=O)c1sc(NC(=O)Cn2nc([N+](=O)[O-])c([N+](=O)[O-])c2C)c(C(=O)OCC)c1C	6%
COc1ccc(CN2CCN(C(=O)c3cccs3)CC2)c(OC)c1	5%
O=C(Nc1ccc(Cl)c(-c2nc3ccccc3[nH]2)c1)c1cc2ccccc2o1	11%
CCC(=O)Nc1sc(Cc2ccccc2)c(C)c1C(N)=O	1%
CCOC(=O)c1c(NC(=O)Cc2ccc(OC)cc2)sc2c1CCN(C(=O)OCC)C2	50% (active)
COc1ccc(OC)c(N2C(=O)NC(=O)C(=Cc3cccs3)C2=O)c1	1%
O=C(NN1C(=O)/C(=C/c2ccc(O)c(O)c2)SC1=S)c1ccc(Br)cc1	58% (active)
CS(=O)(=O)N(Cc1ccc(C(=O)Nc2ccccc2C(=O)O)cc1)c1ccccc1	4%
CCN(CC)c1ccc(/C=C2/C(=O)NC(=O)N(Cc3ccco3)C2=O)c(OC)c1	45%
CCOC(=O)c1ccccc1NC(=O)c1cnn2c1NC(c1ccccc1)CC2C(F)(F)F (stereo not given)	17%
O=C(CSc1nc2ccc(N3C(=O)c4ccccc4C3=O)cc2s1)c1ccc(Cl)cc1	56% (active)
Cc1ccc(OCCOC(=O)Nc2ccc(Cl)c(Cl)c2)cc1	46%
C=CCN1C(=O)/C(=C\c2ccc(-c3ccc([N+](=O)[O-])cc3)o2)SC1=S	4%
CCN1C(=O)/C(=C/c2cc(Cl)cc(Cl)c2OCCOc2ccccc2OC)SC1=S	7%

Compound	inhibition
COC(=O)c1ccc(N2C(=O)C3C(C2=O)C2(c4ccccc4)C(=O)C3(c3ccccc3)C(c3ccc(OC)cc3)=C2c2ccc(OC)cc2)cc1 (stereo not given)	57% (active)
COc1ccc(C2CC(=O)C3=C(C2)NC(C)=C(C(=O)OCCOc2ccccc2)C3c2cccc(Br)c2)cc1 (stereo not given)	6%
Cc1cc(Br)cc(C)c1NC(=O)c1cccnc1	2%
O=C1NC(=O)N(Cc2ccco2)C(=O)/C1=C\c1ccc(-c2ccc(Cl)c([N+](=O)[O-])c2)o1	35%
CCOc1ccc(NC(=O)CSc2nc3ccccc3s2)cc1	10%
Fc1ccc(/C=N/c2ncn[nH]2)cc1	6%
COc1ccc(C(=O)Nc2ccc3nn(-c4ccc(C)c(Cl)c4)nc3c2)cc1[N+](=O)[O-]	53% (active)
COc1ccc(OC)c(C=Nc2ccc(I)cc2)c1	9%
Cc1nc2cc(-c3ccc(I)cc3)[nH]n2c(=O)c1C	0%
COC(=O)c1ccccc1NC(=O)c1cc(=O)[nH]c2ccccc12	1%
O=C(O)C1Nc2ccc(F)cc2C2C=CCC12 (stereo not given)	12%
CCOC(=O)C1=C(C)N=c2s/c(=C\c3ccc(-c4ccc(Cl)cc4)o3)c(=O)n2C1c1ccc(OC)c(OC)c1 (stereo not given)	13%
CCCCSc1nc(C)c(C(C)=O)cc1C#N	8%
N#Cc1c(-c2ccco2)c2c([nH]c1=S)CCCC2	63% (active)
COc1ccc(CC(=O)N/N=C/c2ccc(I)o2)cc1	0%
CN1C(=O)/C(=C/c2ccc(O)c(O)c2)SC1=S	83% (active)
CN1c2ccccc2-c2ccccc2C12C=Cc1cc(Br)ccc1O2 (stereo not given)	6%
O=S(=O)(Nc1ccc(Nc2ccccc2)cc1)c1ccc2ccccc2c1	0%
COc1cc(/C=N/Nc2nc(N3CCOCC3)nc(N3CCOCC3)n2)cc(OC)c1	5%
CCCC(=O)Nc1c(C)ccc2nsnc12	0%
